# This is part of a sample that, as a whole, favours compounds with a hit. Of some 83,000 tested, about 20% had one in any assay.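 Method: cells in 96-well plates; compound added at one concentration; 48 h incubation; percent growth measured; values under 10 scored active.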 Values without a mark were called inactive. Calls of active or inactive are those of the source.
# Columns and labels:
# Test in all cases: NCI-60 one-dose screen, 48 h (100 = growth as untreated, 0 = no growth, -100 = all killed)
# [1] = system: HCT-15 colon; conditions: 10 µM unless noted
# [2] = system: HT29 colon; conditions: 10 µM unless noted
# [3] = system: SNB-75 CNS; conditions: 10 µM unless noted
# [4] = system: SNB-19 CNS; conditions: 10 µM unless noted
# [5] = system: U251 CNS; conditions: 10 µM unless noted
# [6] = system: PC-3 prostate; conditions: 10 µM unless noted
# [7] = system: SK-MEL-5 melanoma; conditions: 10 µM unless noted
# [8] = system: UACC-62 melanoma; conditions: 10 µM unless noted
# [9] = system: LOX IMVI melanoma; conditions: 10 µM
# [10] = system: SK-MEL-28 melanoma; conditions: 10 µM unless noted
# [11] = system: SK-MEL-2 melanoma; conditions: 10 µM unless noted
# [12] = system: EKVX NSCLC; conditions: 10 µM unless noted
# [13] = system: SN12C renal; conditions: 10 µM unless noted
# [14] = system: UO-31 renal; conditions: 10 µM unless noted
# [15] = system: TK-10 renal; conditions: 10 µM unless noted
# [16] = system: ACHN renal; conditions: 10 µM unless noted
# [17] = system: CAKI-1 renal; conditions: 10 µM unless noted
# [18] = system: A498 renal; conditions: 10 µM unless noted
# [19] = system: CCRF-CEM leukemia; conditions: 10 µM unless noted
# [20] = system: MOLT-4 leukemia; conditions: 10 µM unless noted
Structure (SMILES),growth [1],growth [2],growth [3],growth [4],growth [5],growth [6],growth [7],growth [8],growth [9],growth [10],growth [11],growth [12],growth [13],growth [14],growth [15],growth [16],growth [17],growth [18],growth [19],growth [20]
CN(C)c1nc(NCCNS(=O)(=O)c2ccc(C(=O)/C=C/c3ccc(Cl)cc3)cc2)nc(Nc2ccc(F)cc2)n1,-84.4% (active),-97.5% (active),13.9%,-5.63% (active),-99.8% (active),-65.9% (active),-64.9% (active),-56.8% (active),-100% (active),-85.5% (active),-56.5% (active),2.04% (active),-97.7% (active),5.91% (active),-16.9% (active),-24.9% (active),-23.3% (active),9.56% (active),5.38% (active),-12.2% (active)
Cn1cc(-c2cc(N)n3nc(-c4cn(C)c5ccccc45)cc3n2)c2cc(Cl)ccc21,-78.3% (active),-67.2% (active),-44% (active),-0.728% (active),-74.5% (active),-38.1% (active),-67% (active),-56.2% (active),-86.5% (active),-86.7% (active),-87.4% (active),-31% (active),-53.9% (active),-88.5% (active),-42.9% (active),-28.2% (active),-82.5% (active),-24.8% (active),-5.76% (active),-6.02% (active)
COc1ccc(NC(=O)Nc2ccc(OCc3ccc(F)cc3)cc2)cc1,91.1%,92.3%,63.6%,46.9%,34.8%,79.7%,76.6%,82.6%,26.6%,75.5%,96.8%,74.2%,55.7%,26.3%,82.4%,42.2%,66.6%,80.3%,83.7%,94.8%
COC(=O)C[C@](O)(CCCC(C)(C)O)C(=O)O[C@H]1C(OC)=C[C@@]23CCCN2CCc2cc4c(cc2[C@@H]13)OCO4,0.83% (active),-48.3% (active),-48.9% (active),-26.8% (active),-23.4% (active),-15.1% (active),-71.9% (active),-18.5% (active),-82.4% (active),-35.4% (active),-40% (active),-4.85% (active),-11.3% (active),30.6%,-12.6% (active),2.95% (active),3.41% (active),-18.6% (active),-5.84% (active),-6.36% (active)
COc1ccc2[nH]cc(-c3cc(N)n4nc(-c5cn(C)c6ccccc56)cc4n3)c2c1,-83.4% (active),-73.7% (active),-52.4% (active),-48.4% (active),-85.3% (active),-67.6% (active),-96.3% (active),-76.5% (active),-67.9% (active),-92.9% (active),-96% (active),-82.8% (active),-73.2% (active),-93.7% (active),-95.3% (active),-100% (active),-96% (active),-80.6% (active),-39.3% (active),-41.4% (active)
CC1CN(c2oc(-c3ccc([N+](=O)[O-])cc3)nc2C#N)CC(C)O1 (stereo not given),97.1%,112%,98.8%,92.2%,104%,96.7%,104%,84%,95.6%,105%,103%,95.2%,91.5%,81.7%,109%,108%,98.2%,97.2%,100%,99.8%
COc1ccc(/C=N/NC(=O)Cn2nc(Cc3ccc(OC)cc3)c3onc(C)c3c2=O)cc1,70.2%,38.1%,26.9%,56.3%,54.6%,23.2%,91.6%,48.5%,10.6%,29.8%,78.9%,61.5%,27.5%,44.6%,79.4%,12.8%,-27.2% (active),48.1%,75.5%,78.7%
COc1cc(-c2nc3ccc(C)cc3[nH]2)ccc1OCc1nnc(-c2ccc(Br)cc2)o1,19.2%,-53.7% (active),85.7%,57.7%,5.13% (active),27.9%,20.2%,19.9%,77.1%,27.1%,83%,42.7%,36.2%,43%,33.2%,55.9%,44.6%,89.3%,26.4%,25%
COc1ccc(NC(=O)[C@H](C)N)cc1C(=O)Nc1cccc(C2CC(=O)c3c(cc(OC)c(OC)c3OC)O2)c1 (stereo not given in full),83.9%,109%,88.6%,91.5%,93.1%,72.4%,76.9%,84.4%,89.2%,101%,101%,97.2%,93.8%,73%,102%,87.1%,82%,97%,57.4%,59.8%
Cc1ccc(S(=O)(=O)c2nc(S(=O)(=O)c3ccc(C)cc3)c(N3CCN(C)CC3)s2)cc1,24.6%,56%,91.3%,85.7%,52.9%,78.8%,63.2%,48%,30.4%,68.8%,49.4%,63.4%,46.3%,69.5%,125%,71.6%,60.9%,83.5%,19.7%,30%
COc1ccc(/C=C2\C(=N)N=C(SCc3nc4ccccc4[nH]3)NC2=O)cc1,104%,116%,103%,104%,101%,122%,101%,103%,98.3%,118%,114%,109%,103%,77.8%,149%,109%,92.8%,119%,94.9%,104%
CCOC(=O)C1=C(N)N(c2ccccc2)C2=C(C(=O)CC(C)(C)C2)C1c1ccc(N2CCOCC2)cc1 (stereo not given),97.8%,112%,91.4%,92.9%,98.7%,94.6%,98.7%,83%,93.2%,107%,97.4%,95.4%,95.7%,90.3%,108%,96.7%,82.1%,110%,105%,99.2%
O=C(NN1C(=O)/C(=C/C=C/c2ccc([N+](=O)[O-])o2)SC1=S)c1ccc(Cl)cc1,-75.6% (active),-76.4% (active),-93.4% (active),-100% (active),-97.4% (active),-34.7% (active),-100% (active),-100% (active),-97.3% (active),-99.7% (active),-90.8% (active),-97.4% (active),-98.6% (active),-100% (active),-99% (active),-100% (active),-100% (active),-93.7% (active),-14.7% (active),2.15% (active)
O=C(COc1ccc2c(c1)CCCC(=O)N2)NCc1ccccc1,42%,103%,92.9%,89%,90.6%,94.9%,82%,86.5%,78.1%,90.4%,87.1%,95.2%,108%,84.7%,110%,103%,92.7%,94.6%,78%,80.6%
O=C(CCN1C(=O)/C(=C/c2ccc(F)cc2)SC1=S)N1CCOCC1,55.3%,78.7%,98.3%,87.6%,89.1%,106%,83.2%,47.6%,40.2%,72.9%,65.9%,87.2%,53%,51.1%,85.6%,63.6%,88.4%,72.5%,66.6%,84%
